This is an account of results in PubChem BioAssay (EPA / NIEHS).

Several values for one entry are separate records, joined by “and”; a condition that tells them apart may be missing. Identical values can stand only once. Some compounds were tested as several samples or in several runs, with calls that do not always agree. Activity calls are given as the source filed them. The calls were made as follows: active = hit-call score of the fitted dose curve at least 0.9, where 1 is the maximum; inactive = score below 0.9.

By AC50 is commonly meant the midpoint of the concentration-response curve, whichever way the signal moves.

Read-out in the assay: Bcl-2 (BAX) gene, BAX (gene 581)
Put plainly: LTEA_HepaRG_BAX: Life Technologies and Expression Analysis (LTEA) Assay for Bcl-2 (BAX) gene using HepaRG (AID 2283470). To be noted: mRNA level, 48 h; actives raise or lower the signal. The procedure:
LTEA_HepaRG is a cell based, multiplexed-readout assay that uses HepaRG, a human liver cell line, with measurements taken at 48 hours after chemical dosing on a 96-well plate.LTEA_HepaRG_BAX is one of 102 assay component(s) measured in the LTEA HepaRG cell culture assay. It is a marker of Cell proliferation, survival, death.Data from the assay component LTEA_HepaRG_BAX was analyzed into 1 endpoint. This assay endpoint, LTEA_HepaRG_BAX, was analyzed with bidirectional fitting relative to DMSO as the negative control and baseline of activity. Using a type of inducible reporter, measures of mRNA induction for gain or loss-of-signal activity can be used to understand regulation of transcription factor activity. To generalize the intended target to other relatable targets, this assay endpoint is annotated to the cell cycle intended target family, where the subfamily is Cell proliferation, survival, death.
A total of 1060 chemcials from the ToxCast library were tested in eight-point concentration-response experiments. Cell culture and cytotoxicity assays were conducted at Thermo Fisher Scientific's Custom Services facility (Madison, WI). A single lot of human HepaRG cells (Thermo Fisher Scientific, Frederick, MD) was used for the cell culture experiments. 96-well format collagen type I coated plates of human HepaRG cells were prepared using established methods. Briefly, cryopreserved HepaRG cells were thawed, plated at a density of approximately 100,000 cells/well in HepaRG Thaw, Plate, and General Purpose media (HPRG770, Thermo Fisher Scientific), and incubated for 48 hours. 0.5% DMSO was selected as vehicle control to balance the requisite need of DMSO in HepaRG cultures to maintain differentiation (for example, baseline metabolism, proportions of hepatocytes vs. cholangiocytes), while enabling further hepatic receptor pathway activation (for example, PXR and CAR) in response to chemical exposure. 48 hours after plating, the culture medium was replaced with HepaRG Serum-Free Incudtion Media. Cells were exposed to each test chemical in duplicate and maintained in CO2 incubators for another 48 hours. Chemical plates were thawed to room temperature and 200x concentrations of treatment groups were prepared. 8-point conentration-reponse curves were made with the highest exposure at 100 uM, followed by half-log dilutions, all in 0.5% DMSO. Each test plate contained variouse controls, induction positive controls (1mM phenobarbital), cytotoxicity positive controls ([…] aflatoxin B1), vehicle controls (0.5% DMSO), and total lysis controls (0.5% DMSO). Cell morphology images were taken using an Essen IncuCyte FLR automated microscope, with six 96-well plates imaged in about 24 minutes. Images were captured and exported and JPEG files. Spent culture media was transfered to black-well plates for the LDH assay, and remaining media was sorted at -80 C for later use. Cells were treated with RLT buffer and frozen until shipped for gene expression analysis. Total RNA was isolated from the cell suspension in 75 uL of Buffer RLT (Qiagen, Germantown, MD 20874) by Quintiles/Expression Analysis (Durham, NC) using a custom isolation procedure. Total RNA from each plate well was transferred to a preamplification plate. Fluidigm's 96.96 Dynamic ArrayTM (Fluidigm, Amsterdam, the Netherlands) technology was used for gene expression analyses by quantitative reverse transcription polymerase chain reaction (qRT-PCR, performed by Quintiles/Expression Analysis, Durham, NC)89. Standard TaqManTM Assays (Applied Biosystems/ThermoFisher Scientific, Foster City, CA) were used to assess the expression of 93 genes selected based on their selectivity and sensitivity to important hepatic receptors known to be modulated by environmental chemicals; importance in human hepatocyte functionality; and hepatotoxicity. […]
For `CNC(=O)Oc1cccc(N=CN(C)C)c1`, the compound was classed as inactive.
Same read-out and setting: under `O=C(NC(=O)c1c(F)cccc1F)Nc1ccc(OC(F)(F)C(F)OC(F)(F)F)c(Cl)c1` (stereo not given) stands “inactive”.
In the case of `O=S(=O)(O)C(F)(F)C(F)(F)C(F)(F)C(F)(F)C(F)(F)C(F)(F)C(F)(F)C(F)(F)F`, the outcome was inactive; the AC50 is 50 µM (active) and 48 µM (active).
In the case of `COP(=S)(OC)Oc1ccc([N+](=O)[O-])cc1`, the compound was called inactive.
On the same count and under the same terms, under `O=[N+]([O-])c1c(Cl)c(Cl)c(Cl)c(Cl)c1Cl` stands “inactive”; under `Oc1ccc(Cl)cc1Cc1ccccc1`, “inactive”.
Regarding `N#Cc1c(Cl)c(Cl)c(Cl)c(C#N)c1Cl`, the AC50 is 23.9 µM (active).
As to `CC(C)OC(=O)Nc1cccc(Cl)c1`, the outcome was inactive.
Same read-out and setting: as for `CC1(C)C(C=C(Cl)Cl)C1C(=O)OC(C#N)c1ccc(F)c(Oc2ccccc2)c1` (stereo not given), the entry is “inactive”.
As for `COP(=O)(OC)OC=C(Cl)Cl`, the result was inactive.
Still for that read-out and setting: under `CNC(=O)/C=C(\C)OP(=O)(OC)OC` stands “inactive”; under `CCC(C)Nc1c([N+](=O)[O-])cc(C(C)(C)C)cc1[N+](=O)[O-]` (stereo not given), “inactive”; under `ClC1C(Cl)C(Cl)C(Cl)C(Cl)C1Cl` (stereo not given), “inactive”.
Same read-out and setting: under `O=S1OCC2C(CO1)C1(Cl)C(Cl)=C(Cl)C2(Cl)C1(Cl)Cl` (stereo not given) stands “inactive”; under `O=C(O)CCCOc1ccc(Cl)cc1Cl`, “inactive”; under `O=[N+]([O-])/N=C1\NCCN1Cc1ccc(Cl)nc1`, “inactive”.
`C#CCN1C(=O)COc2cc(F)c(N3C(=O)C4=C(CCCC4)C3=O)cc21`: the compound was called inactive.
Regarding `N#CN`, the result was inactive.
On to `CCOCN(C(=O)CCl)c1c(C)cccc1CC`, for which the outcome was inactive.
With `Cc1[nH]c(=O)n(C(C)(C)C)c(=O)c1Cl`, the outcome was inactive.
The same measure, in the same setting: as for `CN1CSC(=S)N(C)C1`, the entry is “inactive”.
For the compound `CCCN(CCOc1c(Cl)cc(Cl)cc1Cl)C(=O)n1ccnc1`, the concentration at half-maximal activity (AC50) is 50 µM (active).
Regarding `CC1(c2ccc(Oc3ccccc3)cc2)OC(=O)N(Nc2ccccc2)C1=O` (stereo not given), the AC50 is 12.2 µM (active).
Take `CC(C)(C)C(O)C(Oc1ccc(Cl)cc1)n1cncn1` (stereo not given): the result was inactive.
Take `CCC(C)(NC(=O)c1cc(Cl)c(C)c(Cl)c1)C(=O)CCl` (stereo not given): the compound was classed as inactive.
Same read-out and setting: as for `CCOC1Oc2ccc(OS(C)(=O)=O)cc2C1(C)C` (stereo not given), the entry is “inactive”; as for `O=C(O)COc1ccc(Cl)cc1Cl`, “inactive”.
The same measure, in the same setting: as for `O=C(Nc1ccccc1)Nc1cnns1`, the entry is “inactive”; as for `Clc1ccccc1-c1nnc(-c2ccccc2Cl)nn1`, “inactive”; as for `CC(C)N(C(=O)COc1nnc(C(F)(F)F)s1)c1ccc(F)cc1`, “inactive”.
Take `CC[C@H](C)[C@H]1O[C@]2(C=C[C@@H]1C)C[C@@H]1C[C@@H](C/C=C(\C)[C@@H](O[C@H]3C[C@H](OC)[C@@H](O[C@H]4C[C@H](OC)[C@@H](O)[C@H](C)O4)[C@H](C)O3)[C@@H](C)/C=C/C=C3\CO[C@@H]4[C@H](O)C(C)=C[C@@H](C(=O)O1)[C@]34O)O2` (tested in a mixture with another compound): the AC50 is 7.73 µM (active).
For the compound `Oc1cc(Cl)ccc1Oc1ccc(Cl)cc1Cl`, the compound was called inactive.
Same read-out and setting: as for `CCN(CC)C(=O)SCc1ccc(Cl)cc1`, the entry is “inactive”; as for `OCCOc1ccccc1`, “inactive”.
On the same count and under the same terms, as for `COP(=S)(OC)Oc1ccc(SC)c(C)c1`, the entry is “inactive”.
In the case of `C[C@H]1[C@H](c2ccc(Cl)cc2)SC(=O)N1C(=O)NC1CCCCC1`, the AC50 was 77.2 µM (active).
Still for that read-out and setting: under `CC(C)(C)C(O)/C(=C\c1ccc(Cl)cc1Cl)n1cncn1` (stereo not given) stands 59.4 µM (active).
In the case of `O=C1c2ccccc2C(=O)N1SC(Cl)(Cl)Cl`, the compound was classed as inactive.
Still for that read-out and setting: under `CCCN(CCC)c1c([N+](=O)[O-])cc(C(F)(F)F)cc1[N+](=O)[O-]` stands “inactive”.
